Pf growth 96h – Primary qHTS for delayed death inhibitors of the malarial parasite plastid, 96 hour incubation | Potency, µM (doses to about 28.7 µM), usual class: inhibitors | AID 504834, 2011 | 320,000 compounds, 6.9% hits | P. falciparum luciferase reporter growth, 96 h
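Cell-based qHTS: luciferase-tagged P. falciparum in erythrocytes (2% hematocrit, 0.05% parasitemia final) incubated with compounds for 96 hours, 37 C, 5% CO2; luciferase detection reagent then added and luminescence measured.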
NS1 inh – qHTS Assay for Inhibitors of Influenza NS1 Protein Function; Potency, µM (doses to about 46.1 µM); 270,000 compounds, 0.4% hits; AID 2326, 2010; calls by dose curve; further: actives are rising curves; nearly all actives have a fitted effect of over 50% in size
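A cell-based growth assay was used: compounds that relieve NS1-induced slow growth of budding yeast raise OD600. Assay medium was yeast nitrogen base with ammonium sulphate and -URA supplement, pH 6.0, with 2% galactose.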
Pf growth 48h – Primary qHTS for delayed death inhibitors of the malarial parasite plastid, 48 hour incubation; P. falciparum luciferase growth in erythrocytes, 48 h; Potency, µM (top dose mostly 28.7 µM), most hits filed as inhibitors; 310,000 compounds, 5.9% hits; AID 504832, 2011
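A one-generation exposure of luciferase-tagged malaria parasites in RPMI 1640/Albumax erythrocyte culture, 37 C and 5% CO2. Inhibition is inferred from decreased luminescence after adding detection reagent.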
CHX counter – Cycloheximide Counterscreen for Small Molecule Inhibitors of Shiga Toxin | 300,000 compounds, 12% hits | max response, % | cell reporter, cycloheximide protein synthesis inhibition counterscreen; in the data active means max response mostly above about 13%, no sharp cut-off; inactive means mostly below about 14%; further: read at 38.3 µM for the half of the compounds with a filed dose
Shiga inhibitor – A qHTS for Small Molecule Inhibitors of Shiga Toxin; Vero cells, Shiga toxin protein synthesis inhibition reporter; 290,000 compounds, 9.2% hits; inhibition, % at 38.7 µM; AID 2315, 2010; in the data active means inhibition mostly above about 28%, no sharp cut-off; inactive means mostly below about 43%
Giardia FBPA inh – qHTS Assay for Inhibitors of Fructose-1,6-bisphosphate Aldolase from Giardia Lamblia | A8B2U2 | purified Giardia FBPA | Potency, µM (highest dose often 59.6 µM), usual class: inhibitors | 290,000 compounds, 0.71% hits | AID 2451, 2010; further: nearly all actives have a fitted effect of over 55% in size
Target sequence (A8B2U2 whole entry, looked up): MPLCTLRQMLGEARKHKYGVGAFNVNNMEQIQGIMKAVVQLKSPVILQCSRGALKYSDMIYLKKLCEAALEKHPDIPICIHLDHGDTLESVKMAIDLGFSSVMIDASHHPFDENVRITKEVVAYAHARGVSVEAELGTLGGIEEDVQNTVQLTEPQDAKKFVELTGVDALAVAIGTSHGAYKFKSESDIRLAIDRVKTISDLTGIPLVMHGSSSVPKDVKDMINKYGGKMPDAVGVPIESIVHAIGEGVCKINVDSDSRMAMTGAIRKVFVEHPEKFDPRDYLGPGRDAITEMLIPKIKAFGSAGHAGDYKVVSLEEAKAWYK
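Giardia FBPA (40 nM reagent) was preincubated 10 min at RT with compound (up to 57.5 uM final), then substrate plus GAPDH/TPI/NAD/arsenate coupling system with diaphorase/resazurin was added; resorufin fluorescence (525/598 nm) was read after 20 min.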
Each line names hits and unclear results; the compound was inactive in the other large screens. The list is not random: actives were taken first. Their share in the collection is about 21%. Unless noted, the call rests on the fitted dose curve; in most records, active means well fitted curve in the direction sought with a large enough effect; inconclusive means small, poorly fitted or top-dose-only effect, or another doubt; inactive means no such curve, though single readings can be large; an effect the other way counts as inactive or inconclusive.

COc1ccc(CCNC(=O)/C=C/c2cc(OC)c(OC)c(OC)c2)cc1OC	Pf growth 96h inconclusive
NC(=O)C1CCN(C(c2ccccc2)c2nnnn2C2CCCC2)CC1 (centres undefined)	none
COc1ccccc1Nc1nc(N)nc(CSc2nnc(C)s2)n1	none
CCn1c(CNc2nc(-c3ccccc3)cs2)nnc1SCC(=O)NCc1ccco1	Pf growth 96h inconclusive, Pf growth 48h inconclusive
CC(=O)C1=C(C)OC(N)=C(C#N)C1c1cccc2ccccc12 (centres undefined)	Giardia FBPA inh 20µM
CCCn1cc(CN2CCC(Oc3ccc(C(=O)N4CCCC4)cc3)CC2)c(C)n1	Pf growth 96h 10µM (no result: Giardia FBPA inh)
COCCN(C(=O)COC(=O)c1ccccc1Cc1ccccc1)c1c(N)n(Cc2ccccc2)c(=O)[nH]c1=O	Pf growth 96h inconclusive (no result: NS1 inh, CHX counter, Shiga inhibitor, Giardia FBPA inh)
CCC(=NCc1cc(OC)cc(OC)c1)c1c(O)n(C2CCCCC2)c(=O)[nH]c1=O	Pf growth 96h 0.83µM, Pf growth 48h inconclusive
CC(NC(=O)C1CCN(C(=O)Nc2ccccc2)CC1)c1ccccc1Cl (centres undefined)	Pf growth 96h inconclusive (no result: NS1 inh, CHX counter, Shiga inhibitor, Giardia FBPA inh)
CC(=O)Nc1ccc2nc(NC(=O)c3cccs3)sc2c1	CHX counter 42.9, Shiga inhibitor 77.5
O=C(C[n+]1cccc(CNC(=O)c2ccc(OC(F)F)cc2)c1)Nc1ccccc1Cl	Pf growth 96h inconclusive, Pf growth 48h 13µM
Cc1sc2ncn(/N=C/c3ccco3)c(=O)c2c1C	CHX counter 39, Shiga inhibitor 54
CC(C)(C)C(=O)NNC(=O)C1CC1(c1ccccc1)c1ccccc1 (centres undefined)	none (no result: Pf growth 48h)
C=C1c2cccc(C(F)(F)F)c2O[C@H](C(=O)OCC)C1OC (mixture of isomers)	none (no result: Pf growth 96h, NS1 inh, Pf growth 48h)
Cc1csc(C(C)NC(=O)c2ccc(OC3CCN(CCc4ccccc4)CC3)cc2)n1 (centres undefined)	Pf growth 48h 10µM (no result: Giardia FBPA inh)
COc1ccc(S(=O)(=O)NCc2cccs2)cc1	none (no result: Pf growth 48h)
O=C(CSc1ncn[nH]1)Nc1ccccc1Sc1ccc(Cl)cc1	Giardia FBPA inh inconclusive
C=CC[C@@H]1C=C[C@H](O/N=C(\C)CCN2CCCc3nc(C)c(C)cc32)[C@H](CO)O1	none (no result: Pf growth 96h, NS1 inh, Pf growth 48h, CHX counter, Shiga inhibitor)
COC(=O)c1cc(CNC(=O)Cc2ccsc2)ccc1OC	none
Cc1ccc(C2(c3ccccc3)NC(=O)N(CC(=O)NC3CCS(=O)(=O)C3)C2=O)cc1C (centres undefined)	none (no result: NS1 inh, CHX counter, Shiga inhibitor, Giardia FBPA inh)
COc1ccccc1CCC(=O)Nc1ccc(C)cc1Cl	CHX counter 55, Shiga inhibitor 90 (no result: NS1 inh)
COc1ccccc1NC(=O)CCc1nnc2ccc(N3CCCCC3)nn12	Pf growth 96h 4.1µM (no result: Giardia FBPA inh)
O=C(NC(Cc1ccccc1)C(=O)NCCc1ccccn1)c1ccccc1 (centres undefined)	Pf growth 96h inconclusive (no result: Giardia FBPA inh)
CCCCCc1cc(=O)oc2c(C(CCN3CCCC3)c3cc(OC)c(OC)c(OC)c3)c(OC)cc(OC)c12 (centres undefined)	Pf growth 96h 3.3µM, Pf growth 48h 2.6µM
COc1ccc(C(=O)O/N=C(\N)c2ccc(Cl)cc2)cc1	Pf growth 96h inconclusive, CHX counter 37, Shiga inhibitor 88
O=C(CN(Cc1ccccc1)S(=O)(=O)c1ccc(Br)cc1)NCc1ccco1	Pf growth 96h inconclusive, Shiga inhibitor 25 (no result: Pf growth 48h)
Cc1cccc(/C(N)=N/OC(=O)c2ccncc2)c1	Pf growth 96h inconclusive, CHX counter 46, Shiga inhibitor 68 (no result: Giardia FBPA inh)
CCS(=O)(=O)N1CCC2(CC1)OCCN2S(=O)(=O)c1ccc(OC)cc1	none (no result: NS1 inh, CHX counter, Shiga inhibitor, Giardia FBPA inh)
CCCC(=O)c1cc2c(cc1NC(=O)c1ccccc1F)OCCO2	Pf growth 96h 12µM, Pf growth 48h inconclusive (no result: NS1 inh)
NC(=O)c1cccnc1Nc1ccccc1Cl	CHX counter 30, Shiga inhibitor 56
COc1ccc(/C=C/C(=O)Nc2ccc(N3CCOCC3)cc2)cc1	none
COC(=O)C(NC(=O)CNS(=O)(=O)c1ccc(Br)cc1)c1ccccc1 (centres undefined)	Pf growth 48h 10µM (no result: NS1 inh)
CCOC(=O)c1c(-c2ccc(OC)cc2)csc1NC(=O)CCN1CCOCC1	Pf growth 96h 5.9µM, Pf growth 48h 12µM, Giardia FBPA inh inconclusive
CC(=O)NC(=S)Nc1cccc([N+](=O)[O-])c1	none
O=[N+]([O-])c1ccc(Sc2n[nH]c(-c3ccccc3)n2)nc1	CHX counter 41.1
Cc1ccc(SCC(=O)O/N=C(\N)c2cccnc2)cc1	CHX counter 17 (no result: Giardia FBPA inh)
CC1CCC(CN2C(Nc3ccccc3)=NC[C@@H]2C)CC1 (some centres undefined)	none
O=C1C(Cl)=C(NCCN2CCCCC2)C(=O)c2ccccc21	Pf growth 96h inconclusive, CHX counter 54.2, Shiga inhibitor 49.0, Giardia FBPA inh inconclusive (no result: NS1 inh)
CCCCCOC(=O)c1ccc(NC(=O)c2ccco2)cc1	Pf growth 48h 1.3µM, CHX counter 36, Shiga inhibitor 68
COc1ccc(O[C@H]2C=C[C@@H](c3ccccc3)O[C@@H]2CON=C(C)C)cc1	none (no result: Pf growth 96h, NS1 inh, Pf growth 48h, CHX counter, Shiga inhibitor)
Cc1cc(NC(=O)C2CCCN(S(=O)(=O)c3cnc[nH]3)C2)ccc1Br (centres undefined)	Pf growth 96h 4.1µM (no result: Pf growth 48h)
C/C(CC(=O)Nc1ccccn1)=N\NC(=O)c1cccc(C)c1	CHX counter 21, Shiga inhibitor 40
O=[N+]([O-])c1ccc(/C=N\NS(=O)(=O)c2ccc(F)cc2)o1	none
CSC(=Nc1cccc(C)c1)NC#N	none
CCN(CC)c1ccc(NC(=O)C2CCCC2)cc1	Pf growth 96h inconclusive, Pf growth 48h inconclusive (no result: Shiga inhibitor)
O=C(c1cnccn1)N1CCC[C@@]2(CCN(c3cccc(-c4ccccc4)c3)C2)C1	none (no result: Pf growth 96h, NS1 inh, Pf growth 48h, CHX counter, Shiga inhibitor)
CCOC(=O)c1cc(S(=O)(=O)NC2CCC(C)CC2)cn1C (centres undefined)	none (no result: Giardia FBPA inh)
CCC1Oc2ccc(C)cc2N(CC(=O)N(Cc2cccnc2)Cc2ccc(C)o2)C1=O (centres undefined)	Pf growth 48h 12µM
O=C(CN1CCN(c2ccccn2)CC1)Nc1ccccc1Br	Pf growth 96h inconclusive, Pf growth 48h 5.2µM
COc1ccc(S(=O)(=O)Cc2ccc(C(=O)NCc3ccccc3OC)o2)cc1	Pf growth 96h inconclusive
O=C(Nc1ccccc1)NC1CCCCC1	CHX counter 51, Shiga inhibitor 49 (no result: Pf growth 48h)
Cc1c(C(=O)NCCCN2CCCC2=O)oc2c(Cl)cccc12	none (no result: NS1 inh, CHX counter, Shiga inhibitor, Giardia FBPA inh)
CC1(C)CC23C(=O)CCC(O)C2(C)CCC13 (centres undefined)	none (no result: Pf growth 96h, NS1 inh, Pf growth 48h, CHX counter, Shiga inhibitor)
O=C(/C=C/c1c[nH]c2ccccc12)c1ccccc1	CHX counter 68.6, Shiga inhibitor 115.2
CCS(=O)(=O)c1ncc(Cl)c(C(=O)Nc2ccc(S(=O)(=O)N3CCC(C)CC3)cc2)n1	none
COCCCNC(=O)c1cc(Nc2ccc(OC)cc2OC)nc2ccccc12	none
CCOC(=O)c1cnc2ccc(C)cc2c1Nc1ccc(N2CCOCC2)cc1	Pf growth 96h 10µM, Pf growth 48h inconclusive

Bioassay records as filed in PubChem.
